Experimental data: PubChem BioAssay (EPA / NIEHS)
Activity calls are given as the source filed them. Rule for the calls: active = hit-call score of the fitted dose curve at least 0.9, where 1 is the maximum; inactive = score below 0.9.

What was measured:
[1] = read-out: Vascular endothelial growth factor receptor 2 (Homo sapiens) (UniProt P35968); assay: BSK_4H_VEGFRII: BioMAP Diversity Plus: 4H Assay for Vascular endothelial growth factor receptor 2 (VEGFR2) Biomarker Activity (AID 2283031); details: primary human endothelial cells (HUVEC); actives raise or lower the signal;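 for AC50: cell-surface VEGFR2 protein level quantified by ELISA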
Procedure, shortened: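 ELISA read-out of VEGFRII in primary human umbilical vein endothelium, taken 24 h after chemical treatment. Responses are expressed relative to DMSO, with bidirectional fitting.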

[2] = read-out: Human Leukocyte Antigen - DR isotype (HLADR), HLA-DRA (gene 3122); assay: BSK_BE3C_HLADR: BioMAP Diversity Plus: BE3C Assay for Human Leukocyte Antigen - DR isotype (HLADR) Biomarker Activity (AID 2283032); details: primary human bronchial epithelial cells; actives raise or lower the signal
Procedure, shortened: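 BioMAP BE3C format: human bronchial epithelium, 24 h compound treatment, ELISA detection of HLA-DR, with bidirectional analysis relative to DMSO.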

[3] = read-out: Interferon-gamma inducible Protein 10 (IP10), CXCL10 (gene 3627); assay: BSK_BE3C_IP10: BioMAP Diversity Plus: BE3C Assay for Interferon-gamma inducible Protein 10 (IP10) Biomarker Activity (AID 2283034); details: primary human bronchial epithelial cells; actives raise or lower the signal
Procedure, shortened: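 BE3C cells (human bronchial epithelial, primary); 24 h exposure; ELISA for IP-10; DMSO-referenced bidirectional fit.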

[4] = read-out: Monokine induced gamma interferon (MIG), CXCL9 (gene 4283); assay: BSK_BE3C_MIG: BioMAP Diversity Plus: BE3C Assay for Monokine induced gamma interferon (MIG) Biomarker Activity (AID 2283035); details: primary human bronchial epithelial cells; actives raise or lower the signal
Procedure, shortened: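 hu bronchial epithelial 1° cells, 24 h cpd; MIG by ELISA; bidirectional fit, DMSO = baseline.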

[5] = read-out: Transforming growth factor beta 1 (TGFb1), TGFB1 (gene 7040); assay: BSK_BE3C_TGFb1: BioMAP Diversity Plus: BE3C Assay for Transforming growth factor beta 1 (TGFb1) Biomarker Activity (AID 2283036); details: primary human bronchial epithelial cells; actives raise or lower the signal
Procedure, shortened: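 TGF-b1 measured via ELISA, 24 h after chemical dosing of human bronchial epithelial cells (BE3C). Overt cytotoxicity assessed in parallel by SRB (0.1%, TCA-fixed, 560 nm); analysis bidirectional relative to DMSO.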

[6] = read-out: Plasminogen activator inhibitor-1 (PAI1), SERPINE1 (gene 5054); assay: BSK_BE3C_PAI1: BioMAP Diversity Plus: BE3C Assay for Plasminogen activator inhibitor-1 (PAI1) Biomarker Activity (AID 2283037); details: primary human bronchial epithelial cells; actives raise or lower the signal
Procedure, shortened: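 In this multiplexed primary-cell system, bronchial epithelial cells receive test chemical and are sampled at 24 h. PAI-1 is read by ELISA, with DMSO serving as negative control for bidirectional fitting.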

[7] = read-out: urokinase plasminogen activator (uPA), PLAU (gene 5328); assay: BSK_BE3C_uPA: BioMAP Diversity Plus: BE3C Assay for urokinase plasminogen activator (uPA) Biomarker Activity (AID 2283038); details: primary human bronchial epithelial cells; actives raise or lower the signal
Procedure, shortened: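 Bronchial epithelial cells (human, primary); chemical 24 h; uPA by ELISA; bidirectional fit vs DMSO. SRB (0.1%, after 10% TCA fixation, 560 nm) in parallel cultures for cytotoxicity.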

[8] = read-out: Urokinase-type plasminogen activator receptor (uPAR), PLAUR (gene 5329); assay: BSK_BE3C_uPAR: BioMAP Diversity Plus: BE3C Assay for Urokinase-type plasminogen activator receptor (uPAR) Biomarker Activity (AID 2283039); details: primary human bronchial epithelial cells; actives raise or lower the signal
Procedure, shortened: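 Chemically treated human bronchial epithelial cells (lung primary) are assayed for uPAR by ELISA after 24 h, with data fitted in both directions using DMSO as negative control.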

[9] = read-out: Interleukin-6 (IL6), IL6 (gene 3569); assay: BSK_CASM3C_IL6: BioMAP Diversity Plus: CASM3C Assay for Interleukin-6 (IL6) Biomarker Activity for (AID 2283040); details: primary human coronary artery smooth muscle cells; actives raise or lower the signal
[10] = read-out: Vascular cell adhesion molecule 1 (VCAM1), VCAM1 (gene 7412); assay: BSK_4H_VCAM1: BioMAP Diversity Plus: 4H Assay for Vascular cell adhesion molecule 1 (VCAM1) Biomarker Activity (AID 2283033); details: primary human endothelial cells (HUVEC); actives raise or lower the signal
Procedure, shortened: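 In this human endothelial (HUVEC) system, biomarker ELISA was run 24 h after compound addition, and total protein in parallel wells was assessed by SRB at 560 nm; DMSO served as negative control.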

Measured: AC50

OCc1ccco1
inactive: [1] | [2] | [3] | [4] | [5] | [6] | [7] | [8] | [9]

CC12CC1(C)C(=O)N(c1cc(Cl)cc(Cl)c1)C2=O (centres undefined)
inactive: [1] | [2] | [10] | [3] | [5] | [6] | [7] | [8] | [9]

CCOP(=S)(OCC)Oc1nc(Cl)c(Cl)cc1Cl
inactive: [1] | [2] | [3] | [4] | [5] | [6] | [7] | [8] | [9]

CCOC(=O)/C=C(C)/C=C/C[C@@H](C)CCCC(C)C
active: [1] 33 µM | [2] 20 µM | [10] 30.6 µM | [3] 20 µM | [4] 30 µM | [5] 20 µM | [7] 20 µM | [8] 20 µM | [9] 30.7 µM
inactive: [6]

Nc1ccc(-c2ccc(N)c(Cl)c2)cc1Cl
inactive: [1] | [2] | [3] | [4] | [5] | [6] | [7] | [8] | [9]

O=C(O)C(F)(F)C(F)(F)C(F)(F)C(F)(F)C(F)(F)C(F)(F)F
inactive: [1] | [2] | [3] | [4] | [5] | [6] | [7] | [8] | [9]

CCC(=O)C(CC(C)N(C)C)(c1ccccc1)c1ccccc1 (centres undefined)
inactive: [1] | [2] | [10] | [3] | [4] | [5] | [6] | [7] | [8] | [9]

O=[N+]([O-])c1ccc(O)c([N+](=O)[O-])c1
inactive: [1] | [2] | [10] | [5] | [7] | [8] | [9]
active: [3] 29.8 µM | [6] 30.5 µM
